Shiga inhibitor – blocks Shiga toxin action in Vero cells; hit rate 9.2% among 290,000; Vero cells, Shiga toxin protein synthesis inhibition reporter; inhibition, % at 38.7 µM; AID 2315; in the data active means inhibition mostly above about 28%, no sharp cut-off; inactive means mostly below about 43%; further: 0% is about no effect
Pf growth 48h – inhibits P. falciparum growth in the first generation, 48 h; hit rate 5.9% among 310,000; P. falciparum luciferase growth in erythrocytes, 48 h; Potency, µM (doses to about 28.7 µM), inactives show at the top dose activity change, negative = inhibition, actives largely listed as inhibitors; active means well fitted inhibition curve with a large enough effect; inconclusive means small, poorly fitted or top-dose-only effect, or another doubt; inactive means no such curve, though single readings can be large or run the other way; further: potency means the concentration at half of the fitted maximal effect; on the % scale 0 is the no-effect control and ±100 the full control effect
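Cell-based growth assay: transgenic P. falciparum expressing firefly luciferase, cultured in red cells within RPMI 1640 containing 0.5% w/v Albumax, 24 mM bicarbonate and gentamycin. A drop in luciferase activity indicates inhibition.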
CHX counter – affects cycloheximide protein synthesis inhibition readout, counter-screen. cell reporter, cycloheximide protein synthesis inhibition counterscreen. max response, %. hit rate 12% among 300,000. AID 2314; in the data active means max response mostly above about 13%, no sharp cut-off; inactive means mostly below about 14%; further: read at 38.3 µM for the half of the compounds with a filed dose; 0% is about no effect
Pf growth 96h – inhibits malaria parasite growth, 96 h; P. falciparum luciferase reporter growth, 96 h; Potency, µM (titrated, usually from 28.7 µM), for inactives: at the top dose activity change, negative = inhibition, hits mostly inhibitors; hit rate 6.9% among 320,000; AID 504834; active means well fitted inhibition curve with a large enough effect; inconclusive means small, poorly fitted or top-dose-only effect, or another doubt; inactive means no such curve, though single readings can be large or run the other way; further: potency means the concentration at half of the fitted maximal effect; on the % scale 0 is the no-effect control and ±100 the full control effect
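96 h incubation, 37 C, 5% CO2, of luciferase-reporter P. falciparum-infected RBCs (2% hematocrit, 0.05% parasitemia final) with test compounds; endpoint luminescence.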
NS1 inh – influenza NS1 inhibition; Potency, µM (top dose mostly 46.1 µM), inactives show at the highest dose activity, positive = more growth; hit rate 0.4% among 270,000; AID 2326; further: potency means the concentration at half of the fitted maximal effect; actives are rising curves; nearly all actives have a fitted effect of over 50% in size
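A cell-based growth assay was used: compounds that relieve NS1-induced slow growth of budding yeast raise OD600. Assay medium was yeast nitrogen base with ammonium sulphate and -URA supplement, pH 6.0, with 2% galactose.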
SARS PLP yeast – inhibitors of SARS-CoV papain-like protease in yeast; S. cerevisiae expressing SARS-CoV PLpro, growth rescue; Potency, µM (top dose mostly 32.9 µM), for inactives: at the top dose activity, positive = growth rescue, usual class: activators; hit rate 0.19% among 330,000; AID 485353; further: potency means the concentration at half of the fitted maximal effect; 0% is about no effect; nearly all actives have a fitted effect of over 55% in size
Numbers without * were called inactive; i = inactive; ? = inconclusive; . = no result given. Hits are enriched below; roughly 21% of the tested compounds scored in any of these assays. Unless noted, the call rests on the fitted dose curve.

SMILES	Shiga inhibitor	Pf growth 48h	CHX counter	Pf growth 96h	NS1 inh	SARS PLP yeast
Cc1ccc(C2=NOC(C)(c3nnc(-c4ccc(Cl)cc4)o3)C2)cc1 (stereo not given)	-5	-3%	-2	22%	-32%	-5%
O=C(CN1CCCC1)Nc1ccccc1Cl	-2	.	5	6%	-4%	0%
O=c1c2c(nc3n1CCCCC3)sc1c(O)c(Br)ccc12	40	3%	16*	.	-49%	-10%
CCn1c(=O)c2c(nc(SCC(=O)N3CCC(C)CC3)n2C)n(C)c1=O	2	-2%	-3	4%	5%	0%
O=C(NCc1ccccc1)C12CN(Cc3ccccc3)CC1C(c1ccc([N+](=O)[O-])cc1)=NO2 (stereo not given)	-6	12µM*	-3	?	0%	-4%
CCOc1ccc(-n2cc(C(=O)NC(C)C)c3cc(OC)c(OC)cc3c2=O)cc1	24	?	5	.	-22%	7%
CCN(CC)C(=O)c1ccccc1NC(=O)CN1C(=O)c2ccccc2C1=O	8	-7%	-1	3%	-3%	1%
COc1ccc(NC(=O)/C=C/c2ccc(Cl)cc2)cc1	.	.	.	.	-4%	.
CCOc1ccc(/C=N/n2c(C)nc3ccccc3c2=O)cc1	-5	55%	-2	-18%	-3%	-1%
CN1C(=O)C(O)(CC(=O)c2cccnc2)c2ccccc21 (stereo not given)	-3	-8%	-4	?	-15%	-11%
COC(=O)c1ccc(OCC(O)CN2CCN(C(=O)c3ccco3)CC2)c(OC)c1 (stereo not given)	6	-4%	-6	13%	-3%	-1%
COc1ccccc1N1C(=O)N(CC(=O)C(C)(C)C)c2ccccc2S1(=O)=O	-2	-11%	2	-1%	5%	0%
COC(=O)c1cc(NCc2cccs2)ccc1N1CCOCC1	31	-6%	1	8.3µM*	-3%	-2%
COc1cc(CNC(=O)C2CCC(=O)N(C3CCCCCC3)C2)cc(OC)c1 (stereo not given)	-8	30%	-2	?	0%	-1%
N#Cc1c(C#N)c(O)c2ccccc2c1O	-6	-15%	10	?	-7%	-1%
Cc1cc(C)c2c(c1)C1C=CCC1C(C(=O)O)N2 (stereo not given)	-4	.	10	.	.	.
O=C(Nc1nncs1)c1ccc2c(c1)OCO2	55*	73%	22*	?	-5%	-2%
CCN(Cc1cnn(C)c1)C(=O)c1cc(COc2ccc(F)cc2F)on1	41	3%	15*	14%	-9%	-1%
COc1ccc(Cn2c(-c3ccc(OC)cc3)nc3c(c(=O)c4ccccc4n3C)c2=O)cc1	-3	12µM*	-3	9.3µM*	12%	-24%
COc1ccc(/C=N/NC(=O)c2cc(-c3ccc4c(c3)OCO4)n[nH]2)cc1OC	9	?	29*	12µM*	9%	0%
FC(F)(F)c1nnc2ccc(N3CCOCC3)nn12	33	21%	-1	.	-1%	3%
CC(C)(C)NC(=S)Nc1ccc(Br)cc1	58*	12%	32*	12%	-53%	4%
CCOC(=O)NC(=O)CSc1nc(-c2ccc(C)c(C)c2)cn1-c1ccccc1	131*	-67%	63*	-68%	-17%	-34%
O=C1CC(c2nc3ccccc3[nH]2)CN1c1ccccc1 (stereo not given)	7	5%	8	.	11%	2%
Cn1c(Sc2ccc(Br)cc2)c(C=O)c2ccccc21	1	?	-3	?	-88%	-7%
SMILES	Shiga inhibitor	Pf growth 48h	CHX counter	Pf growth 96h	NS1 inh	SARS PLP yeast
COCCCNC(CC(=O)Nc1ccccc1C(=O)OC)C(=O)O (stereo not given)	.	.	.	.	8%	.
CCC(NC(=O)NC1CCCCC1)c1ccccc1 (stereo not given)	-5	7%	0	i	-1%	-1%
O=C(NCC1CCCO1)C1CCCN1C(=O)Nc1ccccc1[N+](=O)[O-] (stereo not given)	-5	37%	-2	6%	9%	-1%
Cc1c(N(CC(=O)O)S(=O)(=O)c2ccccc2)c(=O)n(-c2ccccc2)n1C	-1	15%	-5	4.7µM*	4%	1%
Cc1cc(Nc2ccc(Br)c(C)c2)n2nc(C)nc2n1	-12	0.26µM*	-4	10µM*	-73%	-1%
Cc1cc(=O)oc2c(C)c(OCC(=O)Nc3cccnc3)ccc12	41*	?	31*	-24%	5%	4%
Cc1ccc(S(=O)(=O)/N=C2\C(=O)c3ccccc3C([O-])=C2n2cc[n+](CCC(C)C)c2)cc1	-2	13µM*	2	3.3µM*	6%	-2%
COCCSc1nnc(NC(=O)c2ccc3c(c2)OCO3)s1	17	32%	13	50%	-2%	1%
CCC(C)(C)NC(=O)CN(C(=O)c1snc(C(N)=O)c1N)c1ccc2c(c1)OCCO2	3	-12%	-1	14%	-2%	-6%
CCOC(=O)C1=C(Nc2ccccc2)CC(C)(O)C(C(=O)OCC)C1c1ccc(Br)cc1 (stereo not given)	10	15µM*	-5	?	-17%	-19%
COc1cccc(-c2csc(N3CCN(C(=S)Nc4ccc(Cl)cc4)CC3)n2)c1	75*	?	24*	10µM*	29%	-8%
Cc1ccc(S(=O)(=O)N2CCN(C(=O)CCc3c[nH]c4ccccc34)CC2)c(C)c1	.	?	.	7.4µM*	.	-4%
Cc1ccc(CN2CCC(n3nccc3NC(=O)CCOc3ccccc3)CC2)cc1C	-20	?	-3	?	-9%	8%
CCn1c(SCC(=O)n2c(C)c(C)c3ccccc32)nnc1-c1ccco1	30	4%	-5	6.6µM*	-24%	3%
COc1ccc(CCN2CC(C(=O)NCCCn3nc(C)cc3C)CCC2=O)cc1 (stereo not given)	-6	29%	8	29%	2%	0%
Cc1noc(NS(=O)(=O)c2ccc(NC(=O)/C=C/c3ccc(C(C)C)cc3)cc2)c1C	16	33%	-2	10µM*	22%	-2%
CCOC(=O)C1=NOC2C3CC(C12)C1C(=O)N(CCc2ccc(OC)c(OC)c2)C(=O)C31 (stereo not given)	-10	77%	9	21%	-1%	0%

Assay outcomes as filed in PubChem BioAssay.
